± gives the standard deviation of the averaged measurements. Targets with the largest changes are over-represented here; the source holds about 6,500 in all.
Compound: Nc1ncnc2c1ncn2[C@@H]1O[C@H](COP(=O)(O)OP(=O)(O)OP(=O)(O)O)[C@@H](O)[C@H]1O [adenosine triphosphate]
Assay: NP40-soluble protein abundance relative to vehicle (solubility fold change) (ratio); higher = more soluble protein in presence of ATP
In short: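 Jurkat crude lysate prepared with a Dounce homogeniser was treated at eight concentrations spanning 0.1 to 10 mM, 10 min at room temperature then 3 min at 37 °C. Solubilisation with 0.8% NP40 and benzonase and ultracentrifugation preceded TMT labelling of the supernatant for LC-MS/MS. Fold change against the detergent-processed vehicle was determined per replicate from vsn-normalised intensities, across three independent experiments.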

UniProt Q9H173, sequence (Q9H173 whole entry, one chain of several): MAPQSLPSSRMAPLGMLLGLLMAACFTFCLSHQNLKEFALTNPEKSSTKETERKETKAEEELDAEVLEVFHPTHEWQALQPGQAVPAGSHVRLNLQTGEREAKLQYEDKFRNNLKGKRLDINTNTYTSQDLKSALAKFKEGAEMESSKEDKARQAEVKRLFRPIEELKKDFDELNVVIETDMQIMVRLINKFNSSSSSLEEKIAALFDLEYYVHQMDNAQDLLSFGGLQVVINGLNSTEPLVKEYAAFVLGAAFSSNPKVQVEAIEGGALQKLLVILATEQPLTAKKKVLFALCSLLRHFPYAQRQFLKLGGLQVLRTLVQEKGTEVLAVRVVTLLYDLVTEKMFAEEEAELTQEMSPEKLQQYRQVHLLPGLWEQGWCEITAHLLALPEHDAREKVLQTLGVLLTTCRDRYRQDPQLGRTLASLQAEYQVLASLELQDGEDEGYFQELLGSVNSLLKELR
UniProt Q96GD4, sequence (Q96GD4 whole entry, one chain of several): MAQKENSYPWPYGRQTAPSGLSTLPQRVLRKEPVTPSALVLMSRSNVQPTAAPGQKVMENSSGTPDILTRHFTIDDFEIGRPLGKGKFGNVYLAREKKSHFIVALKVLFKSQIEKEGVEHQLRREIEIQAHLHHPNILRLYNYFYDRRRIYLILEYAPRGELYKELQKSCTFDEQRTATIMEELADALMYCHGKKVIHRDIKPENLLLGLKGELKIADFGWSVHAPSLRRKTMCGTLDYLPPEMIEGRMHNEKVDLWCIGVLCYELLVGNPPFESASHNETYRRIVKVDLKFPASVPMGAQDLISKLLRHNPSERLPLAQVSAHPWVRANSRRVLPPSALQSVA
UniProt O75081, sequence (O75081 whole entry): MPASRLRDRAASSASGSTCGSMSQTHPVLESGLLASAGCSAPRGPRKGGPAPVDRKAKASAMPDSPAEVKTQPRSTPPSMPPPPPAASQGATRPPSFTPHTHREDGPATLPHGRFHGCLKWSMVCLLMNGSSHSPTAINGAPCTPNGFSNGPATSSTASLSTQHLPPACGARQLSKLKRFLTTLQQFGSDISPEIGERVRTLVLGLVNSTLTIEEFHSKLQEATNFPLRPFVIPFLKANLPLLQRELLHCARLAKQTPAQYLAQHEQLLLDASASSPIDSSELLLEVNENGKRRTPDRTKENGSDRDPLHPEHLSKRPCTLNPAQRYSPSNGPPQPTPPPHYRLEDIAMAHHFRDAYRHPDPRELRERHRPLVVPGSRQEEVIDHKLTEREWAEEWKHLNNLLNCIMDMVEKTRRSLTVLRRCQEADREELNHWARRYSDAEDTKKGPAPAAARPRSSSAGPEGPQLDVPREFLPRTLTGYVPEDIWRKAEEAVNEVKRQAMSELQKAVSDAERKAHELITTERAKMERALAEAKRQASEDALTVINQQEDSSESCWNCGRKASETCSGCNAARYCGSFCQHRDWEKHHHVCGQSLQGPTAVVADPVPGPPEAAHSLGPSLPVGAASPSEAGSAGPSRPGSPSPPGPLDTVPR
UniProt P25686, sequence (P25686 whole entry, one chain of several): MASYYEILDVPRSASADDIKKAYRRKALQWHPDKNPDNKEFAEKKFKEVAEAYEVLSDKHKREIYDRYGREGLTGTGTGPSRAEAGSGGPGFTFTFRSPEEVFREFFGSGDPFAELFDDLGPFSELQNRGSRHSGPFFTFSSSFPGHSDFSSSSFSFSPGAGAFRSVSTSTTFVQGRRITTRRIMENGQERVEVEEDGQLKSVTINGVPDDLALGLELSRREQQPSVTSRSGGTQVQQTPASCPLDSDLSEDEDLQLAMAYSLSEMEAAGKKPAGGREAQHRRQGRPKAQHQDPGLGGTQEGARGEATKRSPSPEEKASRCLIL
UniProt Q99081, sequence (Q99081 whole entry, one chain of several): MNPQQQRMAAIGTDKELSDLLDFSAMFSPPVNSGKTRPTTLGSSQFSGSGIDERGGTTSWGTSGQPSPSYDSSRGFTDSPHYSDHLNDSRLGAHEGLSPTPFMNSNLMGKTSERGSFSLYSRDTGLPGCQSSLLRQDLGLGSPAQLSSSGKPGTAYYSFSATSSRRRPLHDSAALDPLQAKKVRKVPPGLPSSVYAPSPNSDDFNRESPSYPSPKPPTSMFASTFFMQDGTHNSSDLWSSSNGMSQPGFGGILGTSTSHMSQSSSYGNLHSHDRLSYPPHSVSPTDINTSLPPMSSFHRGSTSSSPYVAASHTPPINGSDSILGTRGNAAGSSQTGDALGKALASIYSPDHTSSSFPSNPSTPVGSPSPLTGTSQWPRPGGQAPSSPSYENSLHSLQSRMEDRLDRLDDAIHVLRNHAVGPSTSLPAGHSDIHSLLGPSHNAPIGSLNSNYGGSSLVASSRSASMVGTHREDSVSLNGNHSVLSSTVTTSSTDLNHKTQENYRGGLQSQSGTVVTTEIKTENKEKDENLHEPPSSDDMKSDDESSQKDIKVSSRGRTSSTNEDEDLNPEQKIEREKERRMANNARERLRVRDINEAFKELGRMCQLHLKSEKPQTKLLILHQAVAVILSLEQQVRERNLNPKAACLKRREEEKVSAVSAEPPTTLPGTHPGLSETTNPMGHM
UniProt Q5TC12, sequence (Q5TC12 whole entry, one chain of several): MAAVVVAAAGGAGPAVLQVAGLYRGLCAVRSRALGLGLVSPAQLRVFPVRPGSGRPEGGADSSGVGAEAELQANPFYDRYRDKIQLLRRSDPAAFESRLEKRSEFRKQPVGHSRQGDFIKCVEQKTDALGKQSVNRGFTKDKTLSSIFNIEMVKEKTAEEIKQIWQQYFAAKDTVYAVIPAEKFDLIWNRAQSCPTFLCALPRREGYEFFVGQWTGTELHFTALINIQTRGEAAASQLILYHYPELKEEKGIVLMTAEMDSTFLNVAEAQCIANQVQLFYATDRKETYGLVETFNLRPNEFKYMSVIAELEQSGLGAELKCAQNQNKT
UniProt O15392, sequence (O15392 whole entry): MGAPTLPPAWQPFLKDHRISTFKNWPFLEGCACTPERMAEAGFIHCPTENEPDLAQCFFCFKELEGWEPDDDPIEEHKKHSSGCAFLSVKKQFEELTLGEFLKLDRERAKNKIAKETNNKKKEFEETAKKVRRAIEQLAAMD
UniProt O00635, sequence (O00635 whole entry): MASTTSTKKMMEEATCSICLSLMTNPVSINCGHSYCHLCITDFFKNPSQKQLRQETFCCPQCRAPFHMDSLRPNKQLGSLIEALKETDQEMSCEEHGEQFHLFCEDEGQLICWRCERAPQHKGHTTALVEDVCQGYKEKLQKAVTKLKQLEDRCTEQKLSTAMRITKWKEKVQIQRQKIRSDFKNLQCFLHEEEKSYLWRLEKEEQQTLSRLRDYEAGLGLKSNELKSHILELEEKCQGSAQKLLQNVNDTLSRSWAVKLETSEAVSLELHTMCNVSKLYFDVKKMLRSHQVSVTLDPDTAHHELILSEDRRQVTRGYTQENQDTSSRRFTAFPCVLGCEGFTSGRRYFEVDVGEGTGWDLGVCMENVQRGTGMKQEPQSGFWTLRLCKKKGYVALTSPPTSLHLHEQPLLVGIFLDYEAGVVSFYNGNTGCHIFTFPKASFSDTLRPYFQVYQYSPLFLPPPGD
UniProt Q9NWH9, sequence (Q9NWH9 whole entry, one chain of several): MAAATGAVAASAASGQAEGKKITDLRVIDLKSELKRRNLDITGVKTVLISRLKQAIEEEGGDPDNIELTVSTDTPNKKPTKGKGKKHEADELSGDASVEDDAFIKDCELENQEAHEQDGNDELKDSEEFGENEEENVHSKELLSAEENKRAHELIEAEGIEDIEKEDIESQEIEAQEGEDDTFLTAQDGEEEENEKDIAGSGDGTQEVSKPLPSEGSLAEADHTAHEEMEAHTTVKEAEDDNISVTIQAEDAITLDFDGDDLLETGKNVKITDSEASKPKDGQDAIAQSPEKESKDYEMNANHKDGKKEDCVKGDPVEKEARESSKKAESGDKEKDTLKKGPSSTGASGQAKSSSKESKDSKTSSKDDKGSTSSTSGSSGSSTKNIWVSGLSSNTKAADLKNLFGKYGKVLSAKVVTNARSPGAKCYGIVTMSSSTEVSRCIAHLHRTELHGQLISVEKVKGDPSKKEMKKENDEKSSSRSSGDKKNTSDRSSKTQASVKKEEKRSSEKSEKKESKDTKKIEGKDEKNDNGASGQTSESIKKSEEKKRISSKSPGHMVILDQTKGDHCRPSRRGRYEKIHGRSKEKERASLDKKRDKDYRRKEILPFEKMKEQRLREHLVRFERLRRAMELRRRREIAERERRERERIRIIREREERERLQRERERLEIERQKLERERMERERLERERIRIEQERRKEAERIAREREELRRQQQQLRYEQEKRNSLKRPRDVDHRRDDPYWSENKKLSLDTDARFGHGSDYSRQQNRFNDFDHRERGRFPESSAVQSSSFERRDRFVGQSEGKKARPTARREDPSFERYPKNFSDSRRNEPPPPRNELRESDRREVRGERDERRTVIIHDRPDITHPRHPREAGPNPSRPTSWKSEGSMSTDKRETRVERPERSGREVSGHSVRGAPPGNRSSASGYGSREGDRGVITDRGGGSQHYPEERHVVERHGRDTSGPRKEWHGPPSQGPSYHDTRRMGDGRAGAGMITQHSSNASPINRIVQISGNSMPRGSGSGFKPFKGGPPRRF
UniProt Q96MF7, sequence (Q96MF7 whole entry, one chain of several): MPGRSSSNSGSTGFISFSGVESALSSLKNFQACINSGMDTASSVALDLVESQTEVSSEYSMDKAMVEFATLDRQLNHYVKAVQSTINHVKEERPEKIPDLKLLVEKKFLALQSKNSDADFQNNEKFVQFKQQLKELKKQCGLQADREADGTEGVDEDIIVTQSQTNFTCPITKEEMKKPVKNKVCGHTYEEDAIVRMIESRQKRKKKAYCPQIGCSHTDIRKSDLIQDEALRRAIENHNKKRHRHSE

Target	NP40-soluble protein abundance (concentration: 1mM)	NP40-soluble protein abundance (concentration: 2mM)	NP40-soluble protein abundance (concentration: 4mM)	NP40-soluble protein abundance (concentration: 6mM)	NP40-soluble protein abundance (concentration: 8mM)	NP40-soluble protein abundance (concentration: 10mM)
A0A0G2JPP5|Q14160|Q14160-3|A0A0G2JNZ2 (UniProt Q14160)	0.973 ± 0.016	0.96 ± 0.02	0.9694 ± 0.0075	0.98 ± 0.023	0.93 ± 0.021	0.941 ± 0.031
UniProt A0FGR8-2|H7BXI1|A0FGR8-6	1 ± 0.026	1.02 ± 0.025	1.02 ± 0.015	0.997 ± 0.052	1.02 ± 0.03	1.02 ± 0.047
F8W9X7|Q567U6 (UniProt Q567U6)	0.974 ± 0.012	0.962 ± 0.017	0.959 ± 0.024	0.935 ± 0.015	0.951 ± 0.016	0.943 ± 0.028
C9JJN9|Q8N3P4|Q8N3P4-2|Q8N3P4-3 (UniProt Q8N3P4)	1.01 ± 0.053	0.984 ± 0.04	0.994 ± 0.068	0.9606 ± 0.0047	0.955 ± 0.039	0.979 ± 0.023
H7C5U8|Q9P0M9 (UniProt Q9P0M9)	1.12 ± 0.16	0.995 ± 0.22	0.923 ± 0.19	0.944 ± 0.29	0.902 ± 0.19	0.894 ± 0.24
URB1 (UniProt O60287)	1.29 ± 0.067	1.41 ± 0.043	1.65 ± 0.057	1.7 ± 0.12	1.94 ± 0.12	2.15 ± 0.084
E5RFJ1|Q96MF7 (UniProt Q96MF7)	1.04 ± 0.053	1.04 ± 0.012	1.03 ± 0.017	1.09 ± 0.036	1.01 ± 0.018	1 ± 0.034
UniProt O15392|O15392-2	0.961 ± 0.1	2.09 ± 1.6	1.13 ± 0.09	1.23 ± 0.031	1.26 ± 0.092	1.31 ± 0.16
J3KPF0 (UniProt Q9Y4D8)	1.08 ± 0.036	1.04 ± 0.068	1.05 ± 0.025	1.01 ± 0.1	1.02 ± 0.08	1 ± 0.044
J3KTD6|Q96GD4|Q96GD4-5 (UniProt Q96GD4)	1.37 ± 0.16	1.47 ± 0.18	1.6 ± 0.16	1.58 ± 0.25	1.71 ± 0.032	1.76 ± 0.072
PDXK (UniProt O00764)	1.02 ± 0.12	0.987 ± 0.058	1.01 ± 0.066	0.935 ± 0.14	0.989 ± 0.058	0.981 ± 0.051
H0YNP8|Q99081-3|Q99081 (UniProt Q99081)	0.923 ± 0.056	0.935 ± 0.039	0.915 ± 0.041	0.938 ± 0.027	0.916 ± 0.018	0.921 ± 0.046
I3L448|Q5TC12 (UniProt Q5TC12)	0.982 ± 0.049	0.985 ± 0.028	0.983 ± 0.046	0.998 ± 0.04	0.96 ± 0.04	0.952 ± 0.022
H0YLE6|Q9NWH9|H0YNF3 (UniProt Q9NWH9)	0.961 ± 0.054	0.988 ± 0.027	0.993 ± 0.038	1.11 ± 0.059	1.08 ± 0.032	1.13 ± 0.033
TRIM38 (UniProt O00635)	0.949 ± 0.053	1 ± 0.018	0.988 ± 0.041	0.955 ± 0.046	0.986 ± 0.034	0.993 ± 0.045
UniProt O75081|O75081-2|O75081-4	0.943 ± 0.039	0.9218 ± 0.0052	0.907 ± 0.052	0.888 ± 0.14	0.888 ± 0.082	0.97 ± 0.089
C9JRD2|C9JXB9|P25686|P25686-2 (UniProt P25686)	0.969 ± 0.038	0.956 ± 0.019	0.956 ± 0.022	0.971 ± 0.06	0.973 ± 0.016	0.977 ± 0.025
D6REA1|Q9H173|D6RIU8 (UniProt Q9H173)	0.922 ± 0.083	0.938 ± 0.046	0.92 ± 0.083	0.929 ± 0.11	0.917 ± 0.063	0.8663 ± 0.0052

Reference: the supplement of paper PMC6411743
